# Data: the supplement of paper PMC10849652
# Targets with a hit are over-represented here; the source holds about 7,900 in all. About 0.6% of all pairs of compound and target were hits. Values without a mark were called inactive.
# Columns and labels:
# Experiment in all cases: log2 fold change, soluble protein after heating vs DMSO (PISA); higher = thermal stabilisation; K562 cells, 10 uM, 30 min; active = over 0.2 and 3.5 SD of the protein, either way, in both replicates (recomputed)
# ZNF217 = ZNF217 (UniProt O75362)
# How it was run: (§1)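 K562 cells at 2×10^6 cells/mL were treated with 10 μM compound for 30 min. Aliquots were heated for 3 min across 48°C-58°C, pooled, and extracted in PBS with 0.5% NP-40 at 4°C; soluble protein was the supernatant after 21,000xg for 90 min. Soluble protein was quantified by TMTpro 16plex LC-MS/MS with channel sums equalised, and reported as log2 fold change in thermal stability against DMSO controls, with values from duplicates.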
# ZNF239 = ZNF239 (UniProt Q16600)
# How it was run: as §1
# ZNF277 = ZNF277 (UniProt Q9NRM2)
# How it was run: as §1
# ZNF511 isoform 1 = ZNF511 isoform 1 (UniProt Q8NB15)
# How it was run: as §1
# ZNF579 = ZNF579 (UniProt Q8NAF0)
# How it was run: as §1
# ZNF609 = ZNF609 (UniProt O15014)
# How it was run: as §1
# ZNF622 = ZNF622 (UniProt Q969S3)
# How it was run: as §1
# ZRANB2 = ZRANB2 (UniProt O95218)
# How it was run: as §1
# ZW10 = ZW10 (UniProt O43264)
# How it was run: as §1
# ZWILCH = ZWILCH (UniProt Q9H900)
# How it was run: as §1
# ZYG11B = ZYG11B (UniProt Q9C0D3)
# How it was run: as §1
# ZNF580 = ZNF580 (UniProt Q9UK33)
# How it was run: as §1
# ZNF512 = ZNF512 (UniProt Q96ME7)
# How it was run: as §1
# ZNF512, sequence (Q96ME7 whole entry, looked up): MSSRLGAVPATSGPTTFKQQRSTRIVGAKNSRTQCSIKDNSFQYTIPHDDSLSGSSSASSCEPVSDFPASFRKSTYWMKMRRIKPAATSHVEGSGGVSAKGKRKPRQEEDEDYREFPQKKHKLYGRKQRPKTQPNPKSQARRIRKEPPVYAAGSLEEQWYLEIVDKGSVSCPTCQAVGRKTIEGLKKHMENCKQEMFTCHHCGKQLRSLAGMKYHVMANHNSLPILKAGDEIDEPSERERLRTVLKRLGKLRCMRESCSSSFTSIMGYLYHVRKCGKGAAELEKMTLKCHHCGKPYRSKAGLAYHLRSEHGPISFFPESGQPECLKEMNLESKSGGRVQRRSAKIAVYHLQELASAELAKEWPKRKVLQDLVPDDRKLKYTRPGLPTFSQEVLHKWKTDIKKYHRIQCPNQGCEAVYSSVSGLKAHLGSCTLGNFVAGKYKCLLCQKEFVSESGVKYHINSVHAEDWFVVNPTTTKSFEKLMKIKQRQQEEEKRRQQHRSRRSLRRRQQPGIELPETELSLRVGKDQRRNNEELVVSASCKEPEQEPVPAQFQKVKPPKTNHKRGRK
# ZW10, sequence (O43264 whole entry, looked up): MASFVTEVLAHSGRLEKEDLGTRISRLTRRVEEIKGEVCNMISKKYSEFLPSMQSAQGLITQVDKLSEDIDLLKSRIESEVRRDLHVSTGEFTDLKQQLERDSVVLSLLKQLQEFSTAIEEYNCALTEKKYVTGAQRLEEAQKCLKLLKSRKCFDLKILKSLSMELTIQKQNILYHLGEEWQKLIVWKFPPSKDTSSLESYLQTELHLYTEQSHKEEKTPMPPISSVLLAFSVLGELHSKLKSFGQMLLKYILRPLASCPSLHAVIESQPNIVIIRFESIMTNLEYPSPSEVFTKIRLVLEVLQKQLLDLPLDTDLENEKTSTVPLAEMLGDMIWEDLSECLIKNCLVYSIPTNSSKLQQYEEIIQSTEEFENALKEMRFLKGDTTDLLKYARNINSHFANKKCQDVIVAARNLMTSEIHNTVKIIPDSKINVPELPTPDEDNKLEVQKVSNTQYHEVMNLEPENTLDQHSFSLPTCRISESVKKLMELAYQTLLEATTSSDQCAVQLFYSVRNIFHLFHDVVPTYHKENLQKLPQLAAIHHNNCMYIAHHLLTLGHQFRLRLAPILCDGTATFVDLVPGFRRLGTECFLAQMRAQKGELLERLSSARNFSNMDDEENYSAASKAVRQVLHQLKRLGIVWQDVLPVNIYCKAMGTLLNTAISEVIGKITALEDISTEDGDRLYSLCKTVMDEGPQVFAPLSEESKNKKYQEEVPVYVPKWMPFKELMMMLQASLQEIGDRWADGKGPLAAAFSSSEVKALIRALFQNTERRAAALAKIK
# ZNF579, sequence (Q8NAF0 whole entry, looked up): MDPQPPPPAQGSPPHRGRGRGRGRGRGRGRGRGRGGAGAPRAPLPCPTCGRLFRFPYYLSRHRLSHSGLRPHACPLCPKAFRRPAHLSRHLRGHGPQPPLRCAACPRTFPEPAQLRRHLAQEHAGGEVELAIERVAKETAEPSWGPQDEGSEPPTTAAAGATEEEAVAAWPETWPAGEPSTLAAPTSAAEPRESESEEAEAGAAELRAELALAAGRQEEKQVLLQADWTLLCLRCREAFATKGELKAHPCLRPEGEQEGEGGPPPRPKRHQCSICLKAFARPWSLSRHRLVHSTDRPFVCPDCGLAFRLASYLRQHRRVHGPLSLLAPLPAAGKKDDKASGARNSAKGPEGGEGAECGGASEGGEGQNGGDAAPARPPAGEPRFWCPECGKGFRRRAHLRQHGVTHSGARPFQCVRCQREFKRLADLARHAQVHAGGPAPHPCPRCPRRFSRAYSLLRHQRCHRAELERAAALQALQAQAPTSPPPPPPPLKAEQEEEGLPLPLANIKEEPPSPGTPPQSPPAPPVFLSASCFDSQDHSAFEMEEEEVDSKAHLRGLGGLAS
# ZNF511 isoform 1, sequence (Q8NB15 whole entry, looked up, canonical isoform): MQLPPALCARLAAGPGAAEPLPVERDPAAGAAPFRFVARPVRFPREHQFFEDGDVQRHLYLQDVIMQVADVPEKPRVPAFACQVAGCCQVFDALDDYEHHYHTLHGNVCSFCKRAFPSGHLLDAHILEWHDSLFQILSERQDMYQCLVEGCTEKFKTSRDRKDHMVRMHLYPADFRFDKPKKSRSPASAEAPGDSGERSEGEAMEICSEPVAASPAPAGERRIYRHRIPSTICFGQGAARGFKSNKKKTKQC
# ZRANB2, sequence (O95218 whole entry, looked up): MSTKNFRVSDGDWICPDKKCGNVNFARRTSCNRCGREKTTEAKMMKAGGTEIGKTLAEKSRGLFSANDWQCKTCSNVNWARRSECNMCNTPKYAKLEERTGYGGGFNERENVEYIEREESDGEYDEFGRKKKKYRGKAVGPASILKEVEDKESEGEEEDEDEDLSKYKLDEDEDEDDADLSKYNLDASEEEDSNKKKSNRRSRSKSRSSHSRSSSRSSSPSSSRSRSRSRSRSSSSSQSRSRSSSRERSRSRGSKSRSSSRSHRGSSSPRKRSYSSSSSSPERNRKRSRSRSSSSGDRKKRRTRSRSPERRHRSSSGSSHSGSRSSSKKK
# ZYG11B, sequence (Q9C0D3 whole entry, looked up): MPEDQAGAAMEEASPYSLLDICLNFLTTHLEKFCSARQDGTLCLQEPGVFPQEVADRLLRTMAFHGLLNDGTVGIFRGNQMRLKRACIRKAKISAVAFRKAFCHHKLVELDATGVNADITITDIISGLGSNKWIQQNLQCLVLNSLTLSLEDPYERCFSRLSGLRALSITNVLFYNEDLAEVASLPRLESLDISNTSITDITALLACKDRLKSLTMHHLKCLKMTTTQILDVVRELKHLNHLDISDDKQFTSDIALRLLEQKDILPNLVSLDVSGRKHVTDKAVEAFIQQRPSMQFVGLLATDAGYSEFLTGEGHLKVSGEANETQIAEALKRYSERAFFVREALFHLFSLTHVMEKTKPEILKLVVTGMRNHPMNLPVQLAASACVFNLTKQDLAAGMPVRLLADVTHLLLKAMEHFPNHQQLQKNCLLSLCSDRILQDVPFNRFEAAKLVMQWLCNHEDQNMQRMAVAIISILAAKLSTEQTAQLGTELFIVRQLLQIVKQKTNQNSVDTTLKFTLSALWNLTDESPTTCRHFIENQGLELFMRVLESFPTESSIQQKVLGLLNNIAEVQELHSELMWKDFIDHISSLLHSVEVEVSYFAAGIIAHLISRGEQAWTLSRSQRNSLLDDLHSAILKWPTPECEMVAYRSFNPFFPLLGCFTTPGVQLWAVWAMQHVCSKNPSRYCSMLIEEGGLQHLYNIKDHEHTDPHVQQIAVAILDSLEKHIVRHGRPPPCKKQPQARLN
# ZNF239, sequence (Q16600 whole entry, looked up): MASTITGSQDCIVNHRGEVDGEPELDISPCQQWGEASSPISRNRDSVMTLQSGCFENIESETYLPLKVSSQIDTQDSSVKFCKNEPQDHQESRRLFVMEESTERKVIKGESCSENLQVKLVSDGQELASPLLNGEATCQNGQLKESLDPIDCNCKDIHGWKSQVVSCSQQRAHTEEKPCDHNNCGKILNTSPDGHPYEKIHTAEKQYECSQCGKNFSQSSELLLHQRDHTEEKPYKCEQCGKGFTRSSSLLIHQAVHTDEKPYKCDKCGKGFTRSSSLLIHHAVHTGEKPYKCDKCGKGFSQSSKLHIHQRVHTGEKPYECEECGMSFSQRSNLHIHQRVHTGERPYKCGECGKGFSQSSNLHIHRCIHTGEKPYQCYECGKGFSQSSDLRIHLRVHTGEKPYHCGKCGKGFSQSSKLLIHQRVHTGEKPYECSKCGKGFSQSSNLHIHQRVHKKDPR
# ZNF217, sequence (O75362 whole entry, looked up): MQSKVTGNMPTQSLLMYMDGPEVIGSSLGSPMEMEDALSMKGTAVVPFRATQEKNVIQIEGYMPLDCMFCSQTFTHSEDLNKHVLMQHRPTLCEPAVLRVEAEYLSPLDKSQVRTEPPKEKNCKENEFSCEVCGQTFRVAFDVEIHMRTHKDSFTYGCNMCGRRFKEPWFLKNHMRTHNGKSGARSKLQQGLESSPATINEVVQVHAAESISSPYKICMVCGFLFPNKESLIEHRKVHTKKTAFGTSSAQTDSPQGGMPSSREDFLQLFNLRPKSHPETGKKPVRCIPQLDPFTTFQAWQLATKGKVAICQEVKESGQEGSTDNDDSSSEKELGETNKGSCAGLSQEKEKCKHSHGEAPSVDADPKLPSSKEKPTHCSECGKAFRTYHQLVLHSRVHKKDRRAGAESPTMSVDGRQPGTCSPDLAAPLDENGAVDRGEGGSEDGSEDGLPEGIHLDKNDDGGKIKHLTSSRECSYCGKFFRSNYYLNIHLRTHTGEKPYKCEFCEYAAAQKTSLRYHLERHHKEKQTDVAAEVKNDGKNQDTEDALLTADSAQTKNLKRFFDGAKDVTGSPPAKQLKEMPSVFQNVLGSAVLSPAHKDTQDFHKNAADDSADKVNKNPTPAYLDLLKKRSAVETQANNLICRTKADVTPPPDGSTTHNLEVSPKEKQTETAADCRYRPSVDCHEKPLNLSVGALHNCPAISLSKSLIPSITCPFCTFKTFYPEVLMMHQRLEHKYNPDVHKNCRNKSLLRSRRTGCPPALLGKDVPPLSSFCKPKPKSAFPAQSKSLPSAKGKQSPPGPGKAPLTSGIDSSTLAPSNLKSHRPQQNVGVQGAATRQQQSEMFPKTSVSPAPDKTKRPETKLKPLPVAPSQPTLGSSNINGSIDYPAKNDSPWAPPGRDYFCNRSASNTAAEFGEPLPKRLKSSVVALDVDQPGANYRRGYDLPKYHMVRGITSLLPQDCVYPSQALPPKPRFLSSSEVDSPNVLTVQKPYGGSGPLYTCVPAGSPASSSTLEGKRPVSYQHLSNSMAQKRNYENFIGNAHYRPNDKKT
# ZNF580, sequence (Q9UK33 whole entry, looked up): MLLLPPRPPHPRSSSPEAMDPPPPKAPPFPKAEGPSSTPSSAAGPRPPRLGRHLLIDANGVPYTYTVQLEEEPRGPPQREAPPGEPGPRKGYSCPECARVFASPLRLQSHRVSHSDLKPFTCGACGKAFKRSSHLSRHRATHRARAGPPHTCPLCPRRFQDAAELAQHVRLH
SMILES,log2 fold change (ZNF217),log2 fold change (ZNF239),log2 fold change (ZNF277),log2 fold change (ZNF511 isoform 1),log2 fold change (ZNF579),log2 fold change (ZNF609),log2 fold change (ZNF622),log2 fold change (ZRANB2),log2 fold change (ZW10),log2 fold change (ZWILCH),log2 fold change (ZYG11B),log2 fold change (ZNF580),log2 fold change (ZNF512)
Cc1ccc(NC(=O)c2ccc(CN3CC[C@H](N(C)C)C3)c(C(F)(F)F)c2)cc1Nc1nccc(-c2cncnc2)n1 [bafetinib],-0.057,-0.452,0.246,-0.098,0.107,-0.233,0.021,-0.014,0.003,-0.031,-0.272 (active),–,–
Cn1cc(-c2ccc3nnc(C(F)(F)c4ccc5ncccc5c4)n3n2)cn1,-0.01,-0.102,-0.064,-0.132,0.002,-0.286,0.024,0.036,-0.069,-0.069,0,–,–
CS(=O)(=O)CCNCc1ccc(-c2ccc3ncnc(Nc4ccc(OCc5cccc(F)c5)c(Cl)c4)c3c2)o1 [lapatinib],0.018,-0.095,0,-0.085,0.05,0.09,0,0.018,-0.01,0.018,-0.05,-0.025,–
Cc1cc(Nc2cc(N3CCN(C)CC3)nc(Sc3ccc(NC(=O)C4CC4)cc3)n2)n[nH]1 [tozasertib],-0.07,-0.116,0.202,0.049,0.041,0.078,-0.064,-0.029,0.068,0.041,-0.031,-0.138,–
Cn1cncc1[C@@](N)(c1ccc(Cl)cc1)c1ccc2c(c1)c(-c1cccc(Cl)c1)cc(=O)n2C [tipifarnib],-0.152,0.178,0.044,0.062,0,0,-0.048,-0.001,-0.087,-0.01,0.089,-0.204,–
COC(=O)[C@H](CCSC)NC(=O)c1ccc(NC[C@@H](N)CS)cc1-c1ccccc1,-0.067,0.002,-0.047,-0.201,-0.012,0.019,0.005,0.05,-0.079,-0.077,0.013,-0.082,–
Cc1ccc(NC(=O)c2cccc(N(C)C)c2)cc1NC(=O)c1ccc(O)cc1,0.006,0.143,-0.097,0.012,-0.183,0.162,-0.036,-0.012,-0.043,0.238,-0.018,–,–
NC1(Cc2ccc(Cl)cc2)CCN(c2ncnc3[nH]ccc23)CC1,0.197,0.117,-0.319,0.079,-0.064,-0.115,-0.263 (active),0.014,-0.062,-0.049,0.055,0.183,–
CCCS(=O)(=O)Nc1ccc(F)c(C(=O)c2c[nH]c3ncc(-c4ccc(Cl)cc4)cc23)c1F [vemurafenib],0.044,0.004,0.063,-0.087,-0.157,0.025,0.012,-0.014,0.025,0.04,0.048,0.042,–
CN1CCc2c(c3ccccc3n2Cc2ccc(C(=O)NO)cc2)C1 [Tubastatin A],-0.086,0.091,0.275,-0.089,0.095,-0.126,0.018,-0.032,0.031,-0.028,0.04,-0.08,–
CCn1c(C(=O)N(C2CC2)C2CC2)cc2c3c(ncn3C)c(Nc3cc(C)n(C)n3)nc21,-0.034,0.004,-0.188,–,0.002,0.007,0.005,0.014,-0.06,0.021,-0.017,–,0.128
CNC(=O)c1ccc(Nc2ncc(C(F)(F)F)c(NCc3nccnc3N(C)S(C)(=O)=O)n2)cc1 [defactinib],-0.145,-0.014,0.161,-0.128,0.019,-0.046,0.057,-0.046,-0.083,-0.007,-0.058,-0.099,–
NC(=O)c1ccc2nc(-c3ccc(Oc4ccc(Cl)cc4)cc3)[nH]c2c1,0.015,0.248,-0.104,–,0.042,0.029,0.007,-0.015,-0.005,-0.028,0,–,-0.014
C#Cc1cccc(Nc2ncnc3cc(OCCOC)c(OCCOC)cc23)c1 [erlotinib],0.001,-0.098,0.097,–,-0.056,0.03,0.056,0.005,0.016,0.009,-0.015,–,-0.048
Cc1ccc2c(=O)c3ccccc3n(CCCN)c2c1C,-0.142,0.011,-0.126,0.17,-0.168,0.205,-0.285 (active),-0.399 (active),0.013,0.013,0.009,-0.196,–
NCC(=O)Nc1ccc(-n2nc(C(F)(F)F)cc2-c2ccc3c(ccc4ccccc43)c2)cc1,-0.081,-0.027,-0.148,-0.005,0.085,-0.076,-0.016,0.067,-0.007,-0.068,-0.045,-0.038,–
COc1cc2nc(-c3cc(F)ccc3O)nc(N[C@@H]3CNC[C@H]3C(C)(C)O)c2cc1OC,-0.026,0.024,0.268,-0.013,0.042,0.205,0.028,-0.006,0.041,0.03,0.034,0.093,–
CS(=O)(=O)c1ccc(-c2cnc(N)c(C(=O)Nc3ccccc3)n2)cc1,-0.037,-0.06,–,-0.022,0.019,0.021,0.066,-0.013,0.027,-0.003,0.01,-0.231,–
CN1CCN(c2nc(C3=C(c4c[nH]c5ccccc45)C(=O)NC3=O)c3ccccc3n2)CC1 [sotrastaurin],-0.019,0.144,–,0.001,0.014,0.016,0.018,-0.027,-0.089,-0.059,0.026,0.039,–
Nc1ccccc1NC(=O)c1ccc(CNC(=O)OCc2cccnc2)cc1 [entinostat],0.075,-0.023,–,-0.078,-0.036,-0.061,-0.007,-0.024,0.063,0.002,0.013,0,–
Cc1ccc(NC(=O)c2cccc(C(C)(C)C#N)c2)cc1Nc1ccc2ncn(C)c(=O)c2c1,0.075,-0.002,–,-0.026,0.043,-0.046,0.048,0.034,0.015,0,-0.006,-0.174,–
CC(C)N(C[C@H]1O[C@@H](n2cnc3c(N)ncnc32)[C@H](O)[C@@H]1O)[C@H]1C[C@@H](CCc2nc3cc(C(C)(C)C)ccc3[nH]2)C1 [pinometostat],0.002,-0.008,0.267,–,0.02,0.03,0.014,0.012,0.152,0.074,0.01,-0.072,–
